# Measured values: ChEMBL document CHEMBL3988442, “University of Dundee, Small-Polar-MMV Screening Library” (2021)
# For some of these results: Potency and affinity values are given separately.
# Assays:
# Set-up in all cases: scale not given: direction of the effect not stated beside the values
# [1] = target: Protein translocase subunit SecA (Escherichia coli (strain K12)) (UniProt P10408); test: Assay to Identify E. coli SecA ATPase Inhibitors; assay type: functional; conditions: 30 µM
# [2] = target: T1, Ubiquitin-activating enzyme e1, putative (Leishmania donovani (strain BPK282A1)) (UniProt E9BSI1); test: Leishmania donovani Ubiquitin Activating Enzyme (LdE1); assay type: functional; conditions: 30 µM
# T1 sequence (whole entry): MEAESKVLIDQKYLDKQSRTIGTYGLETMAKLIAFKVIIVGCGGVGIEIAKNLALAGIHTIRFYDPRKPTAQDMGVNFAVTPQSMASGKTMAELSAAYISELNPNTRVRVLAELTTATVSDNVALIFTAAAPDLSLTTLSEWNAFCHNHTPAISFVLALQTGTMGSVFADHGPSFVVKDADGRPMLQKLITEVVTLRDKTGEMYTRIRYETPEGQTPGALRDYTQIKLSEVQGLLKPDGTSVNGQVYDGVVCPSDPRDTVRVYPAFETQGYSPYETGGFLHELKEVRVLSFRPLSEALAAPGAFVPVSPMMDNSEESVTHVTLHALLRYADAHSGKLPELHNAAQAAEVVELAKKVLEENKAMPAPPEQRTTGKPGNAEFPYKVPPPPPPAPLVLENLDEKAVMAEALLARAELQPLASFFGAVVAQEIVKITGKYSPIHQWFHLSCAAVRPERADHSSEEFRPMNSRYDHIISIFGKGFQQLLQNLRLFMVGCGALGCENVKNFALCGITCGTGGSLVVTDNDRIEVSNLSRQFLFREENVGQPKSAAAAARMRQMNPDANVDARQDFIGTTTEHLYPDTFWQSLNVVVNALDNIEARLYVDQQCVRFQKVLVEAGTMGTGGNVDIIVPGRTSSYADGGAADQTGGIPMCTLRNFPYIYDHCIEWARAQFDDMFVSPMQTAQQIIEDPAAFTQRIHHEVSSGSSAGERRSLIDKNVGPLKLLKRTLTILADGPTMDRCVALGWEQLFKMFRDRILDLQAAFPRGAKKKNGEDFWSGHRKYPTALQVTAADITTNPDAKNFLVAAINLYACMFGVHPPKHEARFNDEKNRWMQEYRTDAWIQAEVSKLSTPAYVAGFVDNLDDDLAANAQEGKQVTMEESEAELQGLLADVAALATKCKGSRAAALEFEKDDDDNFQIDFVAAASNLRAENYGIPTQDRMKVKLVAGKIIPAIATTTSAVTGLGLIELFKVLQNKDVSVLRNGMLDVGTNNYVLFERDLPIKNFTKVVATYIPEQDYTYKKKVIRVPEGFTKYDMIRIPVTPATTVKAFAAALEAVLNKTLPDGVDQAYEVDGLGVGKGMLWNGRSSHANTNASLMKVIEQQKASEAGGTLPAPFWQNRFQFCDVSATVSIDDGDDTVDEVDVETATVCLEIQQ
# [3] = target: AMP-activated protein kinase, AMPK (Homo sapiens) (UniProt P54646+O43741+P54619+Q9UGJ0+Q9Y478+Q13131+Q9UGI9); test: AMP-dependent Kinase enzyme assay. An in vitro enzyme assay that detects ADP turnover that is directly proportional to AMPK activity. This uses naive AMPK that is activated during the assay with MK-8722; assay type: functional; conditions: 30 µM
# [4] = target: Sialic acid-binding Ig-like lectin 9 (Homo sapiens) (UniProt Q9Y336); test: Hs-Siglec9 ALPHAscreen SOP 20170721; conditions: 10 µM
# Sialic acid-binding Ig-like lectin 9 (Homo sapiens), sequence (Q9Y336 whole entry): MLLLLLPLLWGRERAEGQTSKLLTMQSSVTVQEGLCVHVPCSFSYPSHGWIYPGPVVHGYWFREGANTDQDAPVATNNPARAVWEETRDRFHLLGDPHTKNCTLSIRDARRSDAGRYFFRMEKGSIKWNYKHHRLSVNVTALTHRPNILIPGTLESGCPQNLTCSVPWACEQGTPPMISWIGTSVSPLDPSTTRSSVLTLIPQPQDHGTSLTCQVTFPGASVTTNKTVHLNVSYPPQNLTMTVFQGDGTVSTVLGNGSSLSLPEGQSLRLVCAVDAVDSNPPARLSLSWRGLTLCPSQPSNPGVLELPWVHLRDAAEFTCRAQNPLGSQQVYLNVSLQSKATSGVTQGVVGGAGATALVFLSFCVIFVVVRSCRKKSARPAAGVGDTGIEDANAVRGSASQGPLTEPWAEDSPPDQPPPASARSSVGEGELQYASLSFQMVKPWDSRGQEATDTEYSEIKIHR
# [5] = test system: Trypanosoma cruzi; test: Trypanosoma cruzi phosphomannomutase and mannose-1-phosphate guanylyltransferase assay; assay type: functional; conditions: 10 µM
# [6] = target: T2, Arginase-2, mitochondrial (Homo sapiens) (UniProt P78540); test: in vitro enzyme assay to detect the production of urea directly proportional to the activity of Arginase II; assay type: functional; conditions: 33.3 µM; further: in the data most compounds retested in dose-response had high values
# T2 sequence (whole entry): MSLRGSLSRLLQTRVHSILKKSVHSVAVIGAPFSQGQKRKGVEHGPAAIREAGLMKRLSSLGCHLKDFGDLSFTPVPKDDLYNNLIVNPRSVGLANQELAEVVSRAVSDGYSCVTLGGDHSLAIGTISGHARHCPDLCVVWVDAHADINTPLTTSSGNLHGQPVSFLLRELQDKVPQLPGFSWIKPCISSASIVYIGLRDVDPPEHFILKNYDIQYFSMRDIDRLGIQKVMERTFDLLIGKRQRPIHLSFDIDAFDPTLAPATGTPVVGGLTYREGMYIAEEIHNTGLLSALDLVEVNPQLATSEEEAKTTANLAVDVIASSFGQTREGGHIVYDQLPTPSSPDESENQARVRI
# [7] = target: T3, Proteasome subunit beta (Trypanosoma cruzi) (UniProt O96673); test: Trypanosoma cruzi proteasome chymotrypsin-like activity (TcProtChymo) assay.; further: in the data most compounds retested in dose-response had high values; assay type: functional; conditions: 9.37 µM
# T3 sequence (whole entry): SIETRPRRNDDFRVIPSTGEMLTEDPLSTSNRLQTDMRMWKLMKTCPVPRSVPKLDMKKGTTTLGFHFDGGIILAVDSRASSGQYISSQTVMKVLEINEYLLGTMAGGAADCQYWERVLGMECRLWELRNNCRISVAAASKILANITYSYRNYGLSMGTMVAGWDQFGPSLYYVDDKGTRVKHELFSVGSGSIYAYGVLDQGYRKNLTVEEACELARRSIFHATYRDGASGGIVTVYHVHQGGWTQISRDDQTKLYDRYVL
# [8] = species on record: Homo sapiens; test: To identify inhibition of the IFN signalling (Jak-Stat) pathway via expression of an eGFP reporter gene under the control of an IFN-stimulated response element (ISRE) containing MxA promoter.; assay type: functional; conditions: 30 µM
# [9] = target: T4, Tyrosyl-tRNA synthetase, putative (Trypanosoma cruzi (strain CL Brener)) (UniProt Q4DSP6); test: Trypanosoma cruzi tyrosyl tRNA synthetase (TcYRS) _High Tyrosine SOP; assay type: functional; conditions: 30 µM; further: in the data most compounds retested in dose-response had high values
# T4 sequence (whole entry): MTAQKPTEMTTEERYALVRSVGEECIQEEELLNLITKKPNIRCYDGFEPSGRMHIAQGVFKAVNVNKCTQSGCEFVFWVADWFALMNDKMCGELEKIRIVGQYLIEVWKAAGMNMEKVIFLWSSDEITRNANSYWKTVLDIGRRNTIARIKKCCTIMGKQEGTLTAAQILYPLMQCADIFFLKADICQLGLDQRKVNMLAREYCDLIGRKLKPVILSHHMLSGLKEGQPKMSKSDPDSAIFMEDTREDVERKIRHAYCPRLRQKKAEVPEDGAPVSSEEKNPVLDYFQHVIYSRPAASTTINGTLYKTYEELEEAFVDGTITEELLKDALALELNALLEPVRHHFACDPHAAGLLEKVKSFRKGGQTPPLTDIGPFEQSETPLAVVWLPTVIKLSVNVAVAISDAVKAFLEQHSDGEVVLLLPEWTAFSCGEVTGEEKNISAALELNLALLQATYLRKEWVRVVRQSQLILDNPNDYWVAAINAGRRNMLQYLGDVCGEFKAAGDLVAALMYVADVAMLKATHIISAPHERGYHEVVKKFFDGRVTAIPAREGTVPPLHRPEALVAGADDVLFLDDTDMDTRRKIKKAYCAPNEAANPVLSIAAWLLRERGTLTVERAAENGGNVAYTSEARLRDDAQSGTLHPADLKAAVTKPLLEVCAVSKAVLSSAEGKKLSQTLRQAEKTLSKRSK
# [10] = target: T4, Tyrosyl-tRNA synthetase, putative (Trypanosoma cruzi (strain CL Brener)); test: Trypanosoma cruzi tyrosyl tRNA synthetase (TcYRS) SOP; assay type: functional; conditions: 30 µM
# [11] = target: Chromo domain-containing protein 1 (Saccharomyces cerevisiae (strain ATCC 204508 / S288c) (Baker's yeast)) (UniProt P32657); test: ScCHD-1 Enzyme Inhibition Assay; assay type: functional; conditions: 30 µM; further: in the data most compounds retested in dose-response had high values
# Chromo domain-containing protein 1 (Saccharomyces cerevisiae (strain ATCC 204508 / S288c) (Baker's yeast)), sequence (P32657 whole entry, the tested form may be a part): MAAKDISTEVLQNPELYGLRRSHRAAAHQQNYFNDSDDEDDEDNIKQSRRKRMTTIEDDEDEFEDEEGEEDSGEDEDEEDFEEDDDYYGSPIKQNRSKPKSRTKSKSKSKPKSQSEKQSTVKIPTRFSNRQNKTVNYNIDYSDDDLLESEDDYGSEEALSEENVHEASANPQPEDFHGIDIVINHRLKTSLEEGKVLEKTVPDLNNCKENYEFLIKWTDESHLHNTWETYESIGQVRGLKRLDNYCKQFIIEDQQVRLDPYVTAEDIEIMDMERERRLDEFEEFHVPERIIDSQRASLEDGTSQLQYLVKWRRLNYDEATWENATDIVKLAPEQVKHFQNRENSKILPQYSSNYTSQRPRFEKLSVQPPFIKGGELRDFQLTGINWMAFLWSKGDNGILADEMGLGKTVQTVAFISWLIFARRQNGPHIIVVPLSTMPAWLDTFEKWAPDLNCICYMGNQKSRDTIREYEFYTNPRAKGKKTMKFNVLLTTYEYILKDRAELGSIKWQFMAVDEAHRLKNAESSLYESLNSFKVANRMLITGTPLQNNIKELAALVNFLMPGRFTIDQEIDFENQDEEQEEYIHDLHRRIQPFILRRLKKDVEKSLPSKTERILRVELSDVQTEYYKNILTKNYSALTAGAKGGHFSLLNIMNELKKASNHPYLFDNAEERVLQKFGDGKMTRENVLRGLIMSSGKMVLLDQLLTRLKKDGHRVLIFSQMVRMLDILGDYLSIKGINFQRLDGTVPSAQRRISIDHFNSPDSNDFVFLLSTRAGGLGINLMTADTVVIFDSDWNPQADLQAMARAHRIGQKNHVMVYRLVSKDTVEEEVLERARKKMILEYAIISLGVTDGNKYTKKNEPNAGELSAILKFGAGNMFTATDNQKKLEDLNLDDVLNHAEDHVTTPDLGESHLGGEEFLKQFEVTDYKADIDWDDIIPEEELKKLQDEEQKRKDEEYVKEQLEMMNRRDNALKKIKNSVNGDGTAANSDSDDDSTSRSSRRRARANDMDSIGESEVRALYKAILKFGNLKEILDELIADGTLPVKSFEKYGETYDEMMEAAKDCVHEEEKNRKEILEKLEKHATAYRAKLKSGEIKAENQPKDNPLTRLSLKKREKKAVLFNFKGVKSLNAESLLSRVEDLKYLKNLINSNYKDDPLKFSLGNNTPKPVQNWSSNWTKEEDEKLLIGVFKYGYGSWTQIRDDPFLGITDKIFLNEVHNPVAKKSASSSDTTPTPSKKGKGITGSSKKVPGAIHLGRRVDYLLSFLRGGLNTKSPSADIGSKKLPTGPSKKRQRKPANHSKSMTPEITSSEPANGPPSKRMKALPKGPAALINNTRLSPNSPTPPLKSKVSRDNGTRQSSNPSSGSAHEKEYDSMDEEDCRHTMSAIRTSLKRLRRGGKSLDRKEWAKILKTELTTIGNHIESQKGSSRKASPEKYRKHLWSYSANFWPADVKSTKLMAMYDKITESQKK
# Protein translocase subunit SecA (Escherichia coli (strain K12)), sequence (P10408 whole entry): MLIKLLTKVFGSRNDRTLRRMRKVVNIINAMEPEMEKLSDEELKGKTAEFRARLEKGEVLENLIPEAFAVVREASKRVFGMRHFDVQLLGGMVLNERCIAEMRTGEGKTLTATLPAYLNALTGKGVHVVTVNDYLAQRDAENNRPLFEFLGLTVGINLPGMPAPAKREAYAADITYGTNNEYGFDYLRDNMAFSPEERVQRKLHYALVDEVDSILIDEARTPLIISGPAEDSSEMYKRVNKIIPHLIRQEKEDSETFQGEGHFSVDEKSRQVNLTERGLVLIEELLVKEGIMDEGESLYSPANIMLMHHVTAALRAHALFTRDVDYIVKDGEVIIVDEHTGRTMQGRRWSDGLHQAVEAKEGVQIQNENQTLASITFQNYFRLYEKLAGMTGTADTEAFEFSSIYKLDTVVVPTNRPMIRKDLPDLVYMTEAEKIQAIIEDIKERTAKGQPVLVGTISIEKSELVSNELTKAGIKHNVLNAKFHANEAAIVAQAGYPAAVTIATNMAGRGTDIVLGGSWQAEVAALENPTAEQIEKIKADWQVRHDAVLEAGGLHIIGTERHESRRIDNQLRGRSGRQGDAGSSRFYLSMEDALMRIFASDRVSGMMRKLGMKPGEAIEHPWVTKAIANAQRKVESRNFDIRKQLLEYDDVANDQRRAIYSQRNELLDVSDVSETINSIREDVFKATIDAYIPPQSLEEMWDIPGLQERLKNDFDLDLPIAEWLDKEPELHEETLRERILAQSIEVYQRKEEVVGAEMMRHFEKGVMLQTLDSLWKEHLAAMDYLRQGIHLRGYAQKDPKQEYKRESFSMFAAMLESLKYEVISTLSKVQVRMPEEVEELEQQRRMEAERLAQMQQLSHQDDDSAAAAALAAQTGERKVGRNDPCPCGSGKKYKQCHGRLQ
SMILES,Percent Effect [1],Percent Effect [2],Percent Effect [3],Percent Effect [4],Percent Effect [5],Percent Effect [6],Percent Effect [7],Percent Effect [8],Percent Effect [9],Percent Effect [10],Percent Effect [11]
Cc1cnn(CC2CCCN2C(=O)c2cc3ccccc3[nH]2)c1 (stereo not given),-8.63%,13%,-0.229%,-0.244%,7.74%,-1.05%,7.2%,1.95%,3.81%,11.8%,-12.1%
Cc1ccc(N2CCCN(C(=O)C3(C#N)CCCCC3)CC2)nn1,-6.11%,5.26%,-4.48%,3.79%,6.39%,1.53%,0.668%,-2.34%,5.39%,0%,-14.5%
CC(C)Cc1cc(C(=O)NCc2nnc[nH]2)[nH]n1,-3.85%,7.89%,11.2%,7.63%,-3.02%,-4.73%,13.1%,-0.467%,1.06%,-2.6%,-1.14%
CS(=O)(=O)c1ccc(CNC(=O)N2CCC(C(N)=O)C2)cc1 (stereo not given),-5.24%,25.3%,-8.85%,3.98%,8.78%,-3.04%,14.2%,0.909%,8.37%,26.6%,-5.74%
CN(C)C(=O)C1CN(Cc2ccccc2)CCN(S(C)(=O)=O)C1 (stereo not given),-5.51%,17.6%,8.68%,7.06%,4.35%,-3.02%,3.12%,11.2%,2.15%,9.09%,-19.2%
N#Cc1c(F)cccc1N1CCN(S(=O)(=O)c2cccs2)CC1,-2.74%,-8.22%,3.3%,3.95%,3.33%,13.2%,8.16%,55.5%,-38.7%,-52.5%,48.5%
Cc1nn(C)c2cnn(CC(=O)NCCc3ccccc3)c12,-4.41%,6.67%,5.28%,4.15%,-2.16%,-12.5%,13.3%,1.66%,5.29%,17.9%,-8.21%
O=C(NCc1ccoc1)Nc1ccc(CN2CCOC2=O)cc1,-4.58%,1.39%,6.74%,-4.22%,-6.12%,0%,15.1%,24.8%,0%,-5.13%,-2.04%
O=C(Cc1csc(-c2ccc(Cl)cc2)n1)NC(C(=O)O)c1ccccc1 (stereo not given),-2.32%,-1.33%,10.5%,1.1%,-3.73%,-9.68%,14.6%,0.509%,1.06%,-2.56%,-10%
NC(=O)CC1CCN(C(=O)CCOc2ccc(Cl)cc2)CC1,-3.65%,10.5%,2.65%,4.69%,0.752%,-4.6%,8.19%,1.27%,6.37%,12.2%,-8.66%
Cc1csc([C@@H]2C[C@@H]3CCN(C(=O)c4cc(C)on4)C[C@H]3O2)n1,-3.41%,20.8%,-1.54%,-4.81%,4.04%,5.81%,11.7%,12.7%,4.23%,16.7%,-9.47%
CN(C)C(=O)NC1COC2(CCN(C(=O)Nc3ccccc3)CC2)C1 (stereo not given),5.37%,18.7%,1.41%,-7.63%,-3.54%,0.699%,8.72%,3.6%,-1.06%,6.41%,2.03%
N#Cc1ccc(OCCN2CCc3c(ncn3C3CC3)C2)cc1,-3.1%,23.4%,-12.7%,-6.96%,-1.31%,0%,7.26%,-0.819%,13.6%,9.76%,-10.1%
CN(CC(F)(F)F)C(=O)C1CSCN1C(=O)OC(C)(C)C (stereo not given),-2.64%,2.74%,-4.74%,-3.23%,-3.33%,2.27%,11.9%,2.3%,1.07%,7.5%,-1.01%
CCN(CC)CCNc1ncc(-c2cc(C)no2)c(-c2ccoc2C)n1,-7.13%,20.3%,6.82%,3.2%,2.77%,-3.94%,8.74%,0.0946%,5.38%,14.3%,-20.7%
CC(C)c1nc2n(n1)CC(NCc1nnnn1C1CC1)CC2 (stereo not given),-2.7%,32.4%,-23.1%,6.96%,3.87%,-15.6%,7.39%,9.98%,4.43%,18.5%,-10.6%
Cc1ccccc1N1CCCN(C(=O)CCCS(N)(=O)=O)CC1,-0.353%,8.22%,25.9%,2.05%,-8.62%,2.73%,23.8%,28.3%,3.23%,2.5%,-13.8%
O=C1CCC2(CCN(Cc3nccs3)CC2)N1Cc1ccccc1,-0.659%,5.33%,5.45%,1.02%,-5.91%,3.03%,10.8%,5.84%,5.32%,11.5%,-0.585%
CCNc1cc2c(nn1)CCN(C(=O)Cc1c(C)noc1C)C2,-9.15%,7.89%,9.72%,1.08%,-5.51%,0.719%,3.47%,6.32%,0.493%,1.24%,3.07%
Cc1cnc(CN2CCC(N(C)Cc3nnc(C4CC4)n3C)C2)cn1 (stereo not given),-4.85%,0%,1.39%,-3.06%,-0.0978%,2.73%,8.67%,-19.5%,6.45%,8.64%,-2.52%
